ALOX12 inh: inhibitors of human 12S-lipoxygenase ALOX12; P18054; purified 12hLO, xylenol orange hydroperoxide absorbance; Potency, µM (top dose mostly 108 µM), for the others: at the top dose activity change, negative = inhibition, usual class: inhibitors; 580,000 compounds, 1.1% hits; AID 1671190; note: potency is the fitted concentration of half-maximal effect
Target sequence (P18054 whole entry, looked up): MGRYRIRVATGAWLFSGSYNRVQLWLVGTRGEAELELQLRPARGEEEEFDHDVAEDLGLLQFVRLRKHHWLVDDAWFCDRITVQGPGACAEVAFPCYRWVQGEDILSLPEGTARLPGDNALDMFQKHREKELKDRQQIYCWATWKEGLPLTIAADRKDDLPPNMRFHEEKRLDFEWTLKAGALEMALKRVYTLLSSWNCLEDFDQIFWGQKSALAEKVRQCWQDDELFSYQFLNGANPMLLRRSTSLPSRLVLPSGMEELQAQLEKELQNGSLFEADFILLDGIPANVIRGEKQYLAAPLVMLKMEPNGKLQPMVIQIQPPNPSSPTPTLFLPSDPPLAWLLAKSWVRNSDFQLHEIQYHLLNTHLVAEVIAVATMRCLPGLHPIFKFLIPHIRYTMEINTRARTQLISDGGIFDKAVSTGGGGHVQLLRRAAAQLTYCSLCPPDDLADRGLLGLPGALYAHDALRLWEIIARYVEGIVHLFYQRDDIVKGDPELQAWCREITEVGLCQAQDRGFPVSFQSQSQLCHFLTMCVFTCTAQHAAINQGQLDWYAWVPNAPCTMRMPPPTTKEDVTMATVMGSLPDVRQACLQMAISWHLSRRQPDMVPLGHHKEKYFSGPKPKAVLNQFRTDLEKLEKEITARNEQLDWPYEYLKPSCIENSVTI
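Hydroperoxide product was detected by ferrous iron/xylenol orange as the 573 to 405 nm absorbance ratio. Arachidonic acid at 40 uM (final) was turned over for 30 min at room temperature by 150 nM human 12hLO, pH 7.0 Hepes buffer, after 15 min compound preincubation.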
DT40 TDP1 CPT: growth inhibition of DT40 Tdp1-/-;hTDP1 cells with camptothecin (screen for TDP1 inhibitors) | chicken DT40 Tdp1-/-;hTDP1 cells + 20 nM CPT, ATP luminescence, 48 h | Potency, µM (highest dose often 46.2 µM), without a hit: top-dose activity change, negative = growth inhibition, hits mostly inhibitors | 420,000 compounds, 12% hits | AID 686979; note: potency is the fitted concentration of half-maximal effect; nearly all actives have a fitted effect of over 55% in size
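Cell growth measured by CellTiter-Glo luminescence after a minimum 48 h, 37 C compound exposure with 20 nM CPT in Tdp1-knockout DT40 cells stably expressing hTDP1, seeded 400/well; qHTS titration format.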
TDP1 cell noCPT: qHTS for Inhibitors of human tyrosyl-DNA phosphodiesterase 1 (TDP1): qHTS in cells in absence of CPT. Potency, µM (titrated, usually from 46.2 µM), inactives show top-dose activity change, negative = growth inhibition, most hits filed as inhibitors. 420,000 compounds, 15% hits. DT40 Tdp1-/- hTDP1 cells, no CPT, ATP luminescence, 48 h. AID 686978, 2013; note: potency is the fitted concentration of half-maximal effect; nearly all actives have a fitted effect of over 55% in size
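Growth of hTDP1-complemented DT40 Tdp1-knockout cells is measured by ATP luminescence after at least 48 hr compound exposure at 37 °C, with DMSO substituting for the 20 nM CPT used in the parallel screen.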
HT1080 IDH1KD tx: HT-1080 IDH1 knockdown cell toxicity (counter line); HT-1080 IDH1 knockdown viability, ATP luminescence, 48 h; Potency, µM (series often up to 46.1 µM), without a hit: at the highest dose activity, negative = toxicity, most hits filed as cytotoxic; 360,000 compounds, 2% hits; AID 686971;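 note: potency is the fitted concentration of half-maximal effect; 0% = DMSO wells and -100% = cell-free medium wells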
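Assay cells: HT-1080 with IDH1 knockdown, 750 per well, RPMI/5% FBS. Exposure: 48 h at 37 °C following 2 h pre-incubation. Read: CellTiter-Glo luminescence; fitted concentration-response, curve class assigned.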
HT1080NT lethal: kills 2HG-producing HT-1080-NT fibrosarcoma cells | 360,000 compounds, 1.6% hits | HT-1080-NT fibrosarcoma viability, CellTiter-Glo ATP luminescence, 48 h | Potency, µM (titrated, usually from 46.1 µM), for inactives: at the top dose activity, negative = less viability, actives largely listed as cytotoxic | AID 686970;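 note: NT is the 2HG producing partner of a matched IDH1 knockdown line; potency is the fitted concentration of half-maximal effect; 0% = DMSO-treated cells and -100% = media-only wells without cells; nearly all actives have a fitted effect of over 55% in size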
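Fibrosarcoma NT cells, 750 per well in 5% FBS RPMI, were exposed to compound for 48 hours. Viability: CellTiter-Glo luminescence.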
IL1B secr inh: blocks inflammasome-driven IL-1 beta release; THP-1 LPS/ATP IL-1B secretion, AlphaLISA, 16 h; stronger effect = lower value; activity change, % at 57.5 µM; 360,000 compounds, 4.7% hits; AID 743279; in the data active = activity change below about -50%; inconclusive = mostly about -30% to -49%
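Secreted IL-1B measured by AlphaLISA bead assay after 16 h compound exposure of THP-1 cells; compounds (final up to 57.5 uM) added 1 h before LPS (250 ng/mL) and ATP (1.25 mM) stimulation; lower signal means less secretion.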
An asterisk follows results filed as active; i = inactive; u = inconclusive; x = no result shown; [ ] = another dose, or the depositor's remark. The full list was thinned out, with hits kept by preference. Unless noted, calls come from the whole dose curve; as a rule, active = well fitted curve in the direction sought with a large enough effect; inconclusive = small, poorly fitted or top-dose-only effect, or another doubt; inactive = no such curve, though single readings can be large; an effect the other way counts as inactive or inconclusive. Unless noted, % is set by controls: 0 for no effect and ±100 for the full control effect.

SMILES	ALOX12 inh	DT40 TDP1 CPT	TDP1 cell noCPT	HT1080 IDH1KD tx	HT1080NT lethal	IL1B secr inh
COc1cc(/C=N/Nc2nc(C)cc(C)n2)ccc1OC(=O)c1ccco1	24.3%	-24.0%	-13.9%	13.5%	6.3%	33.9
Cc1cc(C(=O)Nc2ccc(Cl)cc2)c(C)n1-c1ccccc1	i	0.0%	-25.2%	u	u	-91.2*
COCCN1C(=O)N[C@@H](CCc2ccccc2)C(C(C)=O)=C1C	x	-14.8%	u	0.0%	3.4%	34.0
COc1ccc(-c2cc(C(=O)NCC3CCCO3)c3cc(C)ccc3n2)cc1 (stereo not drawn)	-1.3%	-4.9%	16.4µM*	-3.4%	-7.3%	-6.9
CCc1ccc(NC(=O)CC2C(=O)N(c3cccc(C)c3)C(=O)N2Cc2ccc(F)cc2)cc1 (stereo not drawn)	u	u	-98.3%	x	x	x
Cc1ccc2sc(N3CCN(C(=O)CCS(=O)(=O)c4ccc(F)cc4)CC3)nc2c1C	u	4.11µM*	2.59µM*	x	x	x
COc1ccc2cc(CNCCOCCOCCNCc3ccc4cc(OC)ccc4c3)ccc2c1	u	2.59µM*	2.59µM*	16.4µM*	u	-98.6*
Cn1c(SCc2cccc([N+](=O)[O-])c2)nc2ccccc2c1=O	0.5%	16.4µM*	11.6µM*	u	u	-6.4
Cc1ccc(NC(=O)c2ccc(NC(=O)c3ccccc3)cc2)cc1C	-8.6%	13µM*	u	u	u	0.0
CCCCC(c1nc2ccccc2[nH]1)n1c(-c2ccccc2)nc2ccccc21 (stereo not drawn)	1.2%	-14.9%	-12.0%	-1.1%	14.9%	0.0
COc1ccc(C2=Nc3ccccc3OC2)cc1	44.7µM*	25.9µM*	14.6µM*	-14.7%	-7.1%	25.1
Cc1cccc(C)c1NC(=O)C(c1ccnc2ccccc12)N1CCN(C)CC1 (stereo not drawn)	16.7%	u	18.4µM*	-0.8%	2.1%	31.4
COc1ccc(NC2(c3nnnn3-c3ccc(OC)c(OC)c3)CCCCC2)cc1OC	-2.8%	x	x	x	x	x
CNc1nc2cc([N+](=O)[O-])c([N+](=O)[O-])cc2nc1NC	-23.5%	2.31µM*	3.26µM*	3.26µM*	3.26µM*	-0.4
CC(NC(=O)CSc1nc2ccccc2o1)c1ccccc1 (stereo not drawn)	37.4%	x	x	x	x	x
CCOc1ccc(S(=O)(=O)n2cnc3ccccc32)cc1	-22.4%	u	u	25.1%	21.6%	32.4
NC(=O)N/N=C1\CCCCC1c1ccccn1 (stereo not drawn)	5.0%	x	x	x	x	x
CCOC(=O)C1=C(O)/C(=C/c2ccc(OCC(=O)O)c(OCC)c2)SC1=Nc1ccc(OC)cc1	-3.2%	-1.0%	-21.2%	-0.6%	-10.8%	-23.6
CSc1ccc(CNC(=O)c2noc(-c3ccc(F)cc3)n2)cc1	25.1%	x	x	x	x	x
CC1(C)CC(=O)C2=C(C1)NC(Nc1nc3ccccc3o1)=NC2c1ccccn1 (stereo not drawn)	14.8%	0.731µM*	0.82µM*	-12.9%	-24.6%	0.0
COc1ccccc1NC(=O)COC(=O)CN1C(=O)C(=O)c2ccccc21	-9.6%	8.2µM*	u	-0.2%	32.8%	-9.9
CN(C)c1cccc(C(=O)NCC2CCN(c3cc(-c4ccc(Cl)cc4)[nH]n3)CC2)c1	18.3%	x	x	x	x	x
O=C(Oc1ccc2ccccc2c1Br)N1CCCCCC1	2.4%	u	20.6µM*	u	-1.4%	14.2
COC(=O)C1=C(C)N(Cc2ccccc2)C(=NCC2CC2)N[C@H]1c1ccccc1	u	20.6µM*	23.1µM*	-13.3%	1.0%	-13.8
O=C(N/N=C/c1ccncc1)c1ccc2c(c1)OCO2	-9.5%	0.6%	-20.9%	-6.1%	-1.4%	-2.5
SMILES	ALOX12 inh	DT40 TDP1 CPT	TDP1 cell noCPT	HT1080 IDH1KD tx	HT1080NT lethal	IL1B secr inh
O=C(Nc1ccccc1)C1Cc2c(-c3cccc(F)c3)ccnc2O1 (stereo not drawn)	-8.7%	20.6µM*	u	-16.2%	4.4%	-62.7*
COc1ccc(-c2noc(-c3cccs3)n2)cc1OC	443.0%	-2.1%	u	-2.6%	-4.6%	x
COc1ccc(-c2noc(CC3CCN(C(=O)C4CCN(C(=O)c5ccccc5)CC4)CC3)n2)cc1	37.1%	x	x	x	x	x
Cn1nc(C2CC2)cc1NC(=O)C1(C)CCN1C(=O)c1ccccc1CCc1ccccc1 (stereo not drawn)	1.7%	29.1µM*	16.4µM*	5.6%	u	-8.7
Cc1cccc(C)c1NC(=O)CN1CCCN(c2ccc(C(F)(F)F)cn2)CC1	-15.4%	x	x	x	x	x
O=C(O)COCC(=O)N1CCCN(c2ccc(C(F)(F)F)cn2)CC1	-15.8%	-4.9%	-3.1%	16.8%	13.8%	19.7
O=C(C1=C[C@H](C2CCCCC2)C[C@H](OCc2ccc(CO)cc2)O1)N1CCN(Cc2ccc3c(c2)OCO3)CC1	x	u	u	u	u	-70.2*
COc1ccc(Nc2nc(-c3ccc(OC)cc3)cs2)cc1	-24.3%	-3.2%	-14.2%	-2.9%	-11.4%	u
C=CCSc1nc2ccccc2n1C(=O)/C=C/c1ccc(OC)c(OC)c1	-4.1%	5.01µM*	3.55µM*	2.51µM*	u	-101.8*
COc1cccc(Nc2nnc(SCC(=O)Nc3sccc3C(N)=O)s2)c1	-8.8%	13µM*	8.2µM*	-3.8%	u	-4.4
Cc1ccc(C(OCC(C)(C)C[N+](C)(C)C)c2ccccc2)cc1 (stereo not drawn)	44.7µM*	5.8µM*	5.17µM*	1.0%	2.4%	-52.0*
CSc1cccc(NC(=S)NCCSc2ccc(Cl)cc2)c1	35.5µM*	x	x	x	x	x
CCC(C(=O)NCCCN1CCCCCC1)n1nc(C)c2sc3ccccc3c2c1=O (stereo not drawn)	-23.2%	-1.2%	26.4%	-4.4%	-2.5%	0.0
CC(C)CCNC(=O)c1onc(CSc2ccc(F)cc2)c1C(=O)NCCC(C)C	-2.9%	u	u	6.5%	1.8%	-6.3
CC(C#N)OC(=O)c1ccccc1C(=O)c1cccs1 (stereo not drawn)	34.0%	x	x	x	x	x
CC(=O)Oc1ccc(C(=O)Nc2ccccc2C(=O)Nc2ccc(C(=O)O)cc2)cc1	4.47µM*	10.4%	13.6%	6.8%	6.9%	0.0
Cc1ccc(C2C3=C(NCCN=C3c3ccccc3)C(=O)N2c2ccccc2)cc1 (stereo not drawn)	16.5%	20.6µM*	23.1µM*	u	11.2µM*	-63.4*

Assay outcomes (PubChem)
